This note sets out measurements from PMC10726135, “HNF4α isoforms regulate the circadian balance between carbohydrate and lipid metabolism in the liver”.

Over roughly 18,000 sequences, “log2 normalized intensity” has its median near 0.36; the highest 2% begin near 7.3. For the sample, the highest values were picked, then their nearest neighbours and some sequences at random.

The target in this assay is T1, HNF4alpha8 (COS-7 nuclear extract) (Homo sapiens, UniProt P41235-5 1-452).
T1 sequence: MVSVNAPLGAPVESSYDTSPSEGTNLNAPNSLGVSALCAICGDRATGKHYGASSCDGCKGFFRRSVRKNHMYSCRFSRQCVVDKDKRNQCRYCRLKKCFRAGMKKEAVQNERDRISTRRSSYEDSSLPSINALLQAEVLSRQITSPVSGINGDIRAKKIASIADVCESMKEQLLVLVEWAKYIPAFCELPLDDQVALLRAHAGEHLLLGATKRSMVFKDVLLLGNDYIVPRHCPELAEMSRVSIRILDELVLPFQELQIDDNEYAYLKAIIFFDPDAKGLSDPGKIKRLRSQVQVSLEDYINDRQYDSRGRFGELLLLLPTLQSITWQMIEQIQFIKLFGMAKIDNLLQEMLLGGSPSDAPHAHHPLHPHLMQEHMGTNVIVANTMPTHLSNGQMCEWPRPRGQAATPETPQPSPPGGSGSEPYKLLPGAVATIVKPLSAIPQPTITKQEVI
The assay is described as follows: protein-binding microarray; COS-7 nuclear extract on double-stranded Agilent 4x180k PBM; binding buffer, salt, pH and temperature not given in the material; high values mean tight binding. Particulars: chain copies: 2; label: 3' end of strand 1 on the slide; dsDNA, one strand shown. An outline of the steps:
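Nuclear extracts came from COS-7 cells transiently transfected by CaPO4 with a human HNF4α isoform expression vector. They were applied to a custom Agilent SurePrint G3 4x180k array of ~60-nt oligonucleotides, made double-stranded, with ~44,000 test sequences spotted in quadruplicate. Bound HNF4α was imaged at 2-µm resolution on an Agilent G2565CA scanner. Binding signal was taken as background-corrected, normalized gProcessedSignal from Agilent software.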
“GGAGAGAGTTTGGCCCCAGTTCCCATGGACGCCTAGGGAGATTAGAGTATCGGTCGA”: the binding signal amounted to 1.45 log2 normalized intensity.
The value for “TTCGGTGCTGACCTTTGTTCACATTTGTGCGCCTAGGGAGATTAGAGTATCGGTCGA” was 5.96 log2 normalized intensity; that for “GAGTGACCTGGTATTGCAAGTATTTCACCCGCCTAGGGAGATTAGAGTATCGGTCGA” was 1.59 log2 normalized intensity; that for “AACATCATAGAGTGTACTTATGCAGACCTGGCCTAGGGAGATTAGAGTATCGGTCGA” was 0.968 log2 normalized intensity.
The value for “TCAGAGCTTGAAAAGTCTTTCTGCCAAAGTGCCTAGGGAGATTAGAGTATCGGTCGA” was 0.513 log2 normalized intensity.
With “AGTGCTGCATGCAAAAAGGCTGACCTTTGAGCCTAGGGAGATTAGAGTATCGGTCGA”, the binding signal stood at 8.62 log2 normalized intensity.
As for “TGACCTGGTACTATGACCTTTCACCTTTTAGCCTAGGGAGATTAGAGTATCGGTCGA”, the binding signal was 7.78 log2 normalized intensity.
For the sequence “AGTGTTTCAAAGGAGTGTCTTTCTCCTTGAGCCTAGGGAGATTAGAGTATCGGTCGA”, the binding signal is 1.38 log2 normalized intensity.
On to “AAAAGTGACCTTTGCTCCAGTTCCCAATAAGCCTAGGGAGATTAGAGTATCGGTCGA”, for which the binding signal amounted to 7.02 log2 normalized intensity.
As to “TTTGTGATTACATTGAGTCCACTGAGATCAGCCTAGGGAGATTAGAGTATCGGTCGA”, the binding signal was determined as 1.91 log2 normalized intensity.
With “AGAGGACAGAAGAAGGAAAAGGCCTGACCTGCCTAGGGAGATTAGAGTATCGGTCGA”, the binding signal came out at 1.07 log2 normalized intensity.
For the sequence “TATGTGCTGACTGACTCCTGTTACTTCCACGCCTAGGGAGATTAGAGTATCGGTCGA”, the binding signal stood at 0.0957 log2 normalized intensity.
Consider “CTGTACACTTACAAGTGTACAAAGGTCACTGCCTAGGGAGATTAGAGTATCGGTCGA”, for which the binding signal came to 8.53 log2 normalized intensity.
For “GGTGTAAGCTCTGGAGTCCAAAGGTCAGCAGCCTAGGGAGATTAGAGTATCGGTCGA”, the binding signal came out at 8.69 log2 normalized intensity.
Take “GAAAATATTTCTCTGAACTTTGACCTATAGGCCTAGGGAGATTAGAGTATCGGTCGA”: the binding signal was found to be 9.31 log2 normalized intensity.
Regarding “AAACTTCCACTAACTTGAGTGTGCACCCTGGCCTAGGGAGATTAGAGTATCGGTCGA”, the binding signal came out at 1.93 log2 normalized intensity.
Regarding “GTTGAGAACTGAGTTTAGAATTTGAACTATGCCTAGGGAGATTAGAGTATCGGTCGA”, the binding signal stood at 3.68 log2 normalized intensity.
As for “TTTGTCACATTCCAGACTTTGTACAAGGGCGCCTAGGGAGATTAGAGTATCGGTCGA”, the binding signal came out at 3.1 log2 normalized intensity.
For “TACTGGGGATGGACTTTGGCCCTCAGCCCAGCCTAGGGAGATTAGAGTATCGGTCGA”, the binding signal stood at 9.48 log2 normalized intensity.
The value for “TGCCCAGCTTGAATCACTCACTGACCTCTTGCCTAGGGAGATTAGAGTATCGGTCGA” was 4.46 log2 normalized intensity; that for “CCTGGTCAAAGTCAACTCCTCCAAGCCACCGCCTAGGGAGATTAGAGTATCGGTCGA” was 0.614 log2 normalized intensity.
Consider “CTATCTGCCTGCAGGAGAGAGCAAAGTCCAGCCTAGGGAGATTAGAGTATCGGTCGA”, for which the binding signal worked out at 8.21 log2 normalized intensity.
On to “CCCTTGGAATGTGACCTTAGACCCCTGAATGCCTAGGGAGATTAGAGTATCGGTCGA”, for which the binding signal was 6.49 log2 normalized intensity.
Consider “TGCCCTTGACTTTTTGTGGGGGCAGATGTTGCCTAGGGAGATTAGAGTATCGGTCGA”, for which the binding signal amounted to 2.31 log2 normalized intensity.
